NSD2 HMT inh: NSD2 histone methyltransferase inhibitors, primary screen, biochemical, AlphaScreen, single concentration, set 2; Histone-lysine N-methyltransferase NSD2 (Homo sapiens), O96028; hit rate 0.54% among 310,000; inhibition, % at 12.5 µM; NSD2 peptide methylation, 120 min; in the data active = inhibition above about 50%
Target sequence (O96028 whole entry, looked up): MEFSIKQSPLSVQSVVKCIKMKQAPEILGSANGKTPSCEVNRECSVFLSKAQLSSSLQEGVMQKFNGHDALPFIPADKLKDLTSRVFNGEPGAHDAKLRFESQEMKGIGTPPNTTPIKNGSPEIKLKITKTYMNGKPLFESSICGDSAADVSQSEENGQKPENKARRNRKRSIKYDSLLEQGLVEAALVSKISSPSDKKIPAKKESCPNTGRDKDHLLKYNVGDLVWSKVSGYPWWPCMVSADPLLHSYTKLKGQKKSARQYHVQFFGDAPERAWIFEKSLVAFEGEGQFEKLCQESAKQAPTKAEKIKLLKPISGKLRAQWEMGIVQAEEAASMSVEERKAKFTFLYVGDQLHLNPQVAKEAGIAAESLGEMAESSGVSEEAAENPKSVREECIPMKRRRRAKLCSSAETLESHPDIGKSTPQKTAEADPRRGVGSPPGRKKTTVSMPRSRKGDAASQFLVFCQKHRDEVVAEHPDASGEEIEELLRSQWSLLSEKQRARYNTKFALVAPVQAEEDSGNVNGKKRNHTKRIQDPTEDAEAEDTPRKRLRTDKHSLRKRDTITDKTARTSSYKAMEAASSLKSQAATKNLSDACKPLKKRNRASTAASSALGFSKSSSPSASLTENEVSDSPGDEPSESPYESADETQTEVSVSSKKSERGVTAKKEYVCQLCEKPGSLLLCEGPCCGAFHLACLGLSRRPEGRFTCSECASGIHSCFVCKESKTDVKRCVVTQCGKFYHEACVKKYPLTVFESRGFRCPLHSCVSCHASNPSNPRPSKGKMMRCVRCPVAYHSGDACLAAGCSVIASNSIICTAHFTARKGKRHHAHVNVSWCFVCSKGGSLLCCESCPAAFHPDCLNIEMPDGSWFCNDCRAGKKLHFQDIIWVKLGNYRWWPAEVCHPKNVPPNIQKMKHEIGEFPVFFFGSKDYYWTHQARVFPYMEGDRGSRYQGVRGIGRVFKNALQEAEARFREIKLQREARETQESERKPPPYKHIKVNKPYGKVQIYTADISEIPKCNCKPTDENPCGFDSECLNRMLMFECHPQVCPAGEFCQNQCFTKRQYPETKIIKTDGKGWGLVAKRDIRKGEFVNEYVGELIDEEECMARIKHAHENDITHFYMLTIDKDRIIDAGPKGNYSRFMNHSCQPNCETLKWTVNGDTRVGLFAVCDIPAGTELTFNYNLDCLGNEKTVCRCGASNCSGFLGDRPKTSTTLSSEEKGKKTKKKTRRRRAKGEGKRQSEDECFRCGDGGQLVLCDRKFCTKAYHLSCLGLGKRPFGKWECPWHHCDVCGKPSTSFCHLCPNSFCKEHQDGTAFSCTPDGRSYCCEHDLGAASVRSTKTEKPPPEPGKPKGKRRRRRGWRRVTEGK
AF4-AF9 inh: inhibitors of AF4 peptide binding to AF9, primary screen, biochemical, AlphaScreen, biotin-AF4 peptide, FLAG-AF9, single point; AID 651704, 2012; hit rate 0.47% among 350,000; inhibition, % at 10 µM; Protein AF-9 (Homo sapiens), P42568;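 active = every replicate reaching a set inhibition limit, whatever the replicate mean, cut at about 25% in these data; inconclusive = mean inhibition reaches that limit but some replicates miss it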;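 note: 0% = plate neutral control median and 100% = total signal loss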
Ecoli rRNA inh: reduced GFP signal of wild-type E. coli, primary screen, bacterial rRNA inhibitor project, GFP/RFP fluorescence, OD600, single point; E. coli WT GFP vs humanized-ribosome RFP mutants, 24 h; stronger effect = lower value; DMSO median 0, no signal -100; GFP signal change (wild-type ribosome), % (test concentration not listed); hit rate 1.6% among 350,000;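 active = significant combined selectivity score with lowered wild-type GFP, culture density cut under 30%, mutant RFP and density less affected; inactive = any of these conditions unmet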
Casp6 inh: human caspase-6 inhibitors, primary screen, biochemical, VEID-R110 fluorescence, single point, set 2; P55212; purified caspase-6, Z-VEID-R110 cleavage fluorescence; inhibition, % at 12.5 µM; hit rate 0.53% among 350,000; AID 686996, 2013;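 active = mean inhibition across replicates at least about 35%, with every replicate also reaching that limit, limit read from the data; inconclusive = only one of the two criteria met; inactive = neither criterion met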;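 note: 0% = median of neutral control wells and 100% = no fluorescence left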
RAD52 inh: RAD52 DNA annealing inhibitors, primary screen, biochemical, FRET, single point, set 2 | hit rate 0.46% among 360,000 | AID 651710, 2012 | recombinant RAD52 DNA annealing, FRET fluorescence | DNA repair protein RAD52 homolog (Homo sapiens), P43351 | inhibition, % at 18.7 µM;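 active = every replicate showing at least 50% inhibition; inconclusive = mean inhibition at least 50% but not in every replicate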
AlphaScreen art: AlphaScreen signal interference with preloaded methylated product, dose response, artefact control for NSD2 inhibitor project, biochemical, cherry-picked samples; shares compounds with NSD2 HMT inh; AlphaScreen artifact counterscreen, preloaded methylated H4 peptide; AC35, µM (top dose mostly 10 µM), for the others: at the highest dose activity change, negative = signal loss; hit rate 9.4% among 1,500; call rule not given here
Active calls of the source: *; ? = inconclusive; . = not tested or not shown. A selection: hits, their analogues and other compounds. The true share with any hit is near 2.5%.

SMILES	NSD2 HMT inh	AF4-AF9 inh	Ecoli rRNA inh	Casp6 inh	RAD52 inh	AlphaScreen art
CC1CN(c2nc3c(c(=O)n(Cc4ccc(Cl)cc4)c(=O)n3C)n2C)CC(C)O1 (centres undefined)	116*	.	-2	0	1	-1%
Cc1ccc(NC(=O)Cn2nnc(C(=O)NCc3ccccc3)c2N)cc1C	56*	.	16	2	-17	-2%
C[C@@H]1CN([C@H](C)CO)S(=O)(=O)c2ccc(C#CCN(C)C)cc2O[C@@H]1CN(C)C(=O)C1CC1	.	.	2	.	.	.
CCOc1ccc(S(=O)(=O)N2CCCCC2)cc1NC(=O)Cc1ccsc1	0	-3	-1	-1	-8	.
CC(C)(C)NC(=O)C(c1ccco1)N(C(=O)Cn1nnc(-c2ccc(F)cc2)n1)c1ccccc1F (centres undefined)	50*	.	.	.	.	-3%
c1ccc(CCN2CN=C(Nc3nc4ccccc4s3)NC2)cc1	64*	4	-11	0	-11	-2%
COc1ccc(N/C=C2\CCc3ccccc3C2=O)cc1	95*	6	-35	0	7	-3%
O=C(Cc1cccc(NC(=O)C2CCN(C(=O)CCc3ccccc3)CC2)c1)Nc1cccc(C(=O)N2CCCCC2)c1	.	2	-7	0	-29	.
Cc1[nH]n(-c2ccccc2)c(=O)c1C(c1ccccc1[N+](=O)[O-])C(C#N)C#N (centres undefined)	1	5	6	8	-114	.
COc1cccc(C(=O)Nc2ccc3c(c2)OC[C@@H](C)N(CCc2ccccc2)C[C@@H](C)[C@@H](OC)CN(C)C3=O)c1	.	3	-5	0	-11	.
Cc1noc(C)c1S(=O)(=O)Nc1ccc2c(c1)C(=O)N([C@H](C)CO)C[C@@H](C)[C@@H](CN(C)Cc1ccc(-c3ccccc3)cc1)O2	.	10	3	1	-31	.
Cc1cc(Cl)ccc1OCCCC(=O)N1CCOCC1	72*	.	.	.	.	1%
COc1ccc(NC(=O)COC(=O)CCNC(=O)c2ccccc2)cc1OC	4	.	.	.	.	.
CN1CCN(c2ccc(S(=O)(=O)N3CCOCC3)cc2NC(=O)COc2ccc(F)cc2Cl)CC1	185*	5	-8	-2	0	-1%
Cn1c(N2CCCC2)nc2c1c(=O)n(Cc1ccc(Cl)cc1)c(=O)n2C	105*	.	.	.	.	-5%
CNC(=O)C[C@H]1CC[C@@H]2[C@H](COc3ccc(NC(=O)NCc4ccccc4)cc3C(=O)N2C)O1	.	.	1	.	.	.
C[C@H]1CN([C@@H](C)CO)C(=O)Cc2cc(NC(=O)Nc3cccc4ccccc34)ccc2O[C@@H]1CN(C)Cc1ccc(Cl)c(Cl)c1	.	-1	4	-2	13	.
Cc1cc(C)c(Nc2cc(S(=O)(=O)O)c(N)c3c2C(=O)c2ccccc2C3=O)c(C)c1	145*	.	.	.	.	6.2µM*
C[C@@H]1CN([C@H](C)CO)C(=O)c2cc(/C=C/c3ccccc3)cnc2O[C@H]1CN(C)C(=O)C1CCC1	.	6	-7	-3	-1	.
CCSc1nnc(Nc2ccc(C)cc2)s1	1	.	.	.	.	.
Cc1ccccc1-c1cnc2c(c1)C(=O)N([C@H](C)CO)C[C@@H](C)[C@H](CN(C)Cc1cncnc1)O2	.	.	3	.	.	.
C[C@H]1CN([C@@H](C)CO)C(=O)c2cccc(NC(=O)NC3CCCCC3)c2O[C@@H]1CN(C)S(=O)(=O)c1ccccc1	.	1	-2	1	20	.
Cc1ccc(S(=O)(=O)Nc2ccc3c(c2)C(=O)N([C@H](C)CO)C[C@@H](C)[C@H](CN(C)C(=O)Nc2ccccc2)OCCCC[C@H](C)O3)cc1	.	.	-1	.	.	.
Cc1cccc(-n2c3nc(=O)[nH]c(=O)c-3cc3cc([N+](=O)[O-])ccc32)c1	58*	-12	-13	9	-5	-6%
CC(=O)C1=C(O)C(=O)N(CCc2c[nH]c3ccccc23)C1c1ccco1 (centres undefined)	61*	.	.	.	.	4%
CCCCn1c(NC(=O)c2ccccc2)c(C#N)c2nc3ccccc3nc21	162*	.	.	.	.	3%
CNCCOc1ccccc1-c1ccccc1	76*	.	.	.	.	-5%
